# CHT inh: inhibits the human high affinity choline transporter; CHT-expressing cells, membrane potential dye, choline response; active compounds read low; B-score at 10 µM; 310,000 tested, 0.86% active; AID 488975;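 active means B-score over 3 SD under the library average, and starting fluorescence ratio not unusually high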;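 further: choline stimulus applied at its EC90 after an EC20 pre-addition; B-score computed on integrated fluorescence ratio after choline addition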
# Target sequence (Q9GZV3 whole entry, looked up): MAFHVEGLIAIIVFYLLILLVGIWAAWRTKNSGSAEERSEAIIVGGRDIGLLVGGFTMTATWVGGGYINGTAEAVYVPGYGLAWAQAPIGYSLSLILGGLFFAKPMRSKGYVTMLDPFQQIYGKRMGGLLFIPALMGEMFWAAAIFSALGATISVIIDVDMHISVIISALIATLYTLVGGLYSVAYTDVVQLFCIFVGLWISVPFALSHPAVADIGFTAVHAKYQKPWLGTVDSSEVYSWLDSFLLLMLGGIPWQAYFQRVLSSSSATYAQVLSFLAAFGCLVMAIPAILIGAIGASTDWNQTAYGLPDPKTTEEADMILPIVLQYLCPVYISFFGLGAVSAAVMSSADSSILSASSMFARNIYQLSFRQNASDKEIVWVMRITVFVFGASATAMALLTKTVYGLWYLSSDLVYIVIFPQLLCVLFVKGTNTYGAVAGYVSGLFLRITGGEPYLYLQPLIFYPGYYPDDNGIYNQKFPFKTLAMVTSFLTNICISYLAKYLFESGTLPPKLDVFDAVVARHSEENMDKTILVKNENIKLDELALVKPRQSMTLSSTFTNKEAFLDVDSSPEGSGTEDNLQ
# CHT PAM: human CHT allosteric activation. Q9GZV3. CHT-expressing cells, membrane potential dye, choline EC20; active compounds read high; LV-AA mutant CHT in HEK293 cells. B-score at 10 µM. 310,000 tested, 0.49% active. AID 488977;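 active means initial fluorescence not abnormally high and integrated response B-score, plate-corrected, over 3 SD above library mean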
# ANO1 block: blocks the mouse calcium-activated chloride channel TMEM16A | normalized B-score (activity score, 25-100; higher = stronger inhibition) at 10 µM | HEK293 TMEM16A/YFP iodide influx fluorescence, ionomycin | 310,000 tested, 1.2% active;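 active means ratio plate-corrected score three or more library SD toward inhibition, starting fluorescence score within five deviations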;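 further: score derived from kinetic fluorescence span divided by baseline fluorescence per well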
# TMEM16A act: mouse TMEM16A channel activation, primary screen. HEK293 TMEM16A/YFP-H148Q/I152L, iodide quench fluorescence; active compounds read low. B-score at 10 µM. 340,000 tested, 0.3% active;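 active means fluorescence-ratio B-score plate-corrected deviation score at least 3 library SD below zero, with starting fluorescence score within 5 deviations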;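 further: channel opened by trigger with iodide after compound preincubation; score built on the fluorescence ratio of max minus min over baseline; more negative score means more quench and so TMEM16A activation or potentiation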
# TMEM16A reconf: re-confirmation of mouse TMEM16A chloride channel inhibitors. shares compounds with ANO1 block. HEK293 TMEM16A/YFP-H148Q, iodide quench fluorescence; ionomycin added to raise cell calcium. inhibition, % at 10 µM. 2,300 tested, 39% active. AID 652189;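 active means mean duplicate percent inhibition, scaled so buffer wells are 0 and the reference blocker 100, over three buffer SD above buffer mean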
# HEK293 Ca mobil: calcium mobilization counter-screen hit for TMEM16A inhibitor series. shares compounds with ANO1 block. TMEM16A/YFP HEK293, Fluo4 calcium mobilization. calcium response (% of ionomycin), % at 10 µM. 2,300 tested, 2% active. AID 652231;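 active means duplicate-averaged calcium signal over 20% of the ionomycin maximum, relative to buffer baseline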;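 further: each well's signal is peak minus trough fluorescence divided by its pre-addition baseline; 0% = buffer wells and 100% = ionomycin wells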
# Parental YFP cnt: acts in parental YFP-HEK293 cells lacking TMEM16A, counter-screen; YFP ratio F(max-min)/F0 at 10 µM; 2,300 tested, under 10 active; AID 652233; shares compounds with ANO1 block; iodide YFP quench, ionomycin;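 active means yellow fluorescent protein signal ratio exceeding the buffer control mean by over 5 SD of those controls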;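 further: ratio is mean of duplicate wells from kinetic YFP trace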
# ClC-1 inh: blocks the rat ClC-1 voltage-dependent chloride channel | shares compounds with ANO1 block | ratio percent, % at 10 µM | CHO ClC-1-YFP, iodide influx fluorescence quench; iodide control reads 0, buffer control 100 | AID 652236 | 2,300 tested, under 10 active;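 active means duplicate-mean ratio percent above the mean of iodide-only control wells, which defines zero, plus 5 of their SD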;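 further: higher percent means stronger block of ClC-1 iodide influx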
# * = called active by the depositor; i = inactive; . = no result shown. Sampled rows, rich in hits. Any-hit rate of the full collection: about 2.4%.
SMILES,CHT inh,CHT PAM,ANO1 block,TMEM16A act,TMEM16A reconf,HEK293 Ca mobil,Parental YFP cnt,ClC-1 inh
CC(C)(C)c1ccc(OCC(=O)Nc2ccc(C(=O)Nc3ccccc3C(=O)O)cc2)cc1,i,i,25*,i,56.0%*,41.5%*,-1.23,-11.0
Cc1onc(-c2c(F)cccc2Cl)c1C(=O)Nc1nc2c(s1)CCCC2,i,i,100*,i,i,i,-1.02,-9.0
COc1cccc(CN(C)C(=O)CNC(=O)c2sc3ccccc3c2Cl)c1OC,i,i,25*,i,i,i,-1.03,-2.5
Cc1cc(C(=O)OCC(=O)Nc2cccc(S(=O)(=O)N(C)C)c2)c2ccccc2n1,i,i,i,i,i,i,-1.51,-2.5
O=C(CCN1C(=O)c2ccccc2C1=O)N1CCC(c2ccccc2)C1 (stereo unspecified),i,i,i,i,.,.,.,.
COc1cc(/C=C2\C(=N)N3N=C(S(C)(=O)=O)SC3=NC2=O)ccc1OCCOc1ccc(C)cc1,i,i,25*,i,i,i,-1.05,-3.5
COc1cccc(NC(=O)Nc2nc(-c3ccc(OC)c(OC)c3)cs2)c1,i,i,25*,i,19.5%*,i,-1.1,-4.5
O=C(Nc1ccncc1)c1ccc(Cl)c(S(=O)(=O)N2CCCCC2)c1,i,i,25*,i,i,i,-1.03,-20.5
CCCC1(C(=O)O)NC(c2ccccc2O)C2C(=O)N(Cc3ccccc3)C(=O)C21 (stereo unspecified),i,i,100*,i,i,i,-0.894,-6.0
Cc1cccc(C(=O)N[C@H](C(=O)NCCc2ccc(Cl)cc2)C(C)C)c1,i,i,i,i,.,.,.,.
Cc1csc2ncnc(N3CCN(C(=S)Nc4ccc(C(F)(F)F)cc4)CC3)c12,i,i,i,i,.,.,.,.
Cc1ccc(/C=C2\C(=O)ON=C2c2ccccc2)o1,i,i,i,i,.,.,.,.
CCOC(=O)C1(Cc2ccccc2)C(=O)N(CCCN(C)C)c2ccccc21 (stereo unspecified),i,i,i,i,.,.,.,.
NC(=O)CC(NC(=O)c1ccccc1)c1ccc(N2CCN(c3ccccc3)CC2)c([N+](=O)[O-])c1 (stereo unspecified),i,i,i,i,.,.,.,.
Cc1cc(Cl)ccc1OCCCC(=O)Nc1cccnc1,i,i,25*,i,22.0%*,i,-0.86,-1.5
CCC1NC(=S)NC(C)=C1C(=O)c1ccccc1 (stereo unspecified),i,i,i,i,.,.,.,.
CN=C1S/C(=C\c2ccc(O)c(Br)c2)C(=O)N1C,.,.,25*,i,i,i,-1.01,-9.5
COc1cc(NS(=O)(=O)c2ccc(N/C=C(\C#N)c3nc4cc(Cl)ccc4o3)cc2)nc(OC)n1,i,i,100*,i,i,i,-0.97,-17.5
NC(=O)c1ccsc1NC(=O)COC(=O)Cc1cccc2ccccc12,i,i,25*,i,45.0%*,i,-0.722,-12.5
Cc1ccc(C)c(N2CCN(C(=O)Cc3c(C(=O)O)[nH]c4ccc(Cl)cc34)CC2)c1,i,i,i,i,.,.,.,.
CCN(CC)CCn1c(=N)n(CCOc2ccccc2)c2ccccc21,i,i,i,i,.,.,.,.
COc1cc(C(=O)Nc2nc(-c3ccc(C)cc3)cs2)ccc1OCC(=O)N1CCOCC1,i,i,i,i,.,.,.,.
COCCCn1c(-c2ccccc2Cl)n[nH]c1=S,i,i,i,i,.,.,.,.
Cc1cc(Cl)c(S(=O)(=O)N2CCCCCC2)cc1OCC(=O)NC1CCCCC1,i,i,100*,i,24.0%*,i,-1.13,-16.0
CCCc1[nH]nc2c1C1(CCOC1C)C(C#N)=C(N)O2 (stereo unspecified),i,i,25*,i,i,i,-1.13,-11.5
O=C(Nn1c(O)c(C=C2N=c3ccccc3=N2)sc1=S)c1cccc(Cl)c1,i,i,25*,i,i,i,-0.812,-6.0

# Bioassay records deposited in PubChem BioAssay by Johns Hopkins Ion Channel Center.
